Experimental data reported in the supplement of paper PMC10498489.
About 330 (14%) of roughly 2,300 compounds showed activity.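 How the source made its calls: active = median modified Z-score above 1.96; inactive = 1.96 or below.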 A selection follows.

What follows are molecules tested on HepG2 Srxn1-GFP reporter cells (+30 nM CDDO-Me) (assay: Srxn1-GFP intensity median modified Z-score relative to plate median; higher = stronger NRF2 / oxidative stress reporter activation, active = hit call of the paper). Details: 10 µM; exposure time: 24h.
Summary of the method: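 Per-cell cytoplasmic GFP was measured on confocal images of formaldehyde-fixed, Hoechst-stained HepG2 Srxn1-GFP BAC reporter cells, excluding images with fewer than 100 cells. Before this, the cells (20,000 per well, 96-well plates) were co-exposed for 24 h to compound at 10 μM and an NRF2 activator at 30 nM with ≤0.1% DMSO, in three replicate plates. Each value is the median over replicates of the per-plate modified Z-score of GFP intensity. That score was scaled with 1.4826 × median absolute deviation.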
In the case of COC1=C(C)C2CC(=O)O[C@@H]3C[C@H]4C(C)=CC(OC)C(=O)[C@]4(C)C(C1=O)[C@]23C (stereo partly specified) [euspeclibcmpd1498], the “Srxn1-GFP intensity median modified Z-score” value was 0.142 (inactive). With OC[C@H]1O[C@@](CO)(O[C@@H]2O[C@H](CO)[C@@H](O)[C@H](O)[C@H]2O)[C@@H](O[C@@H]2O[C@H](CO)[C@@H](O)[C@H](O)[C@H]2O)[C@@H]1O [euspeclibcmpd1323] the “Srxn1-GFP intensity median modified Z-score” value was 0.146 (inactive). O=C(CC(=O)c1ccccc1)c1ccccc1 [euspeclibcmpd1779] was tested, and the “Srxn1-GFP intensity median modified Z-score” value was 2.2 (active). With NC(CSCSCC(N)C(=O)O)C(=O)O (stereo not drawn) [euspeclibcmpd1615] the “Srxn1-GFP intensity median modified Z-score” value was -0.0888 (inactive). In the case of O=C(Oc1cc(O)cc2c1CC(OC(=O)c1cc(O)c(O)c(O)c1)C(c1cc(O)c(O)c(O)c1)O2)c1cc(O)c(O)c(O)c1 (stereo not drawn) [euspeclibcmpd1839], the “Srxn1-GFP intensity median modified Z-score” value was -0.336 (inactive). CCCCOc1cc(C(=O)NCCN(CC)CC)c2ccccc2n1 [euspeclibcmpd89] was tested, and the “Srxn1-GFP intensity median modified Z-score” value was 0.582 (inactive). CN=C(NC#N)NCCSCc1[nH]cnc1C [euspeclibcmpd338] was tested, and the “Srxn1-GFP intensity median modified Z-score” value was 3.04 (active). In the case of N=c1ccn(C2O[C@H](CO)[C@@H](O)[C@H]2O)c(=O)[nH]1 (stereo partly specified) [euspeclibcmpd2152], the “Srxn1-GFP intensity median modified Z-score” value was -0.285 (inactive). NNCCc1ccccc1 [euspeclibcmpd231] was tested, and the “Srxn1-GFP intensity median modified Z-score” value was 0.202 (inactive). CC(C)CCCC(C)C1CCC2C3CC(=O)C4C[C@@H](O)CC[C@]4(C)C3CC[C@]12C (stereo partly specified) [euspeclibcmpd2198] was tested, and the “Srxn1-GFP intensity median modified Z-score” value was -0.502 (inactive). For COc1ccc(C2COc3c(ccc(O)c3OC)C2)c(OC)c1O (stereo unspecified) [euspeclibcmpd1831], the “Srxn1-GFP intensity median modified Z-score” value was 1.65 (inactive). For COc1c2c(cc3occ(-c4ccc5c(c4)OCO5)c(=O)c13)OC(C)(C)C=C2 [euspeclibcmpd1957], the “Srxn1-GFP intensity median modified Z-score” value was 7.5 (active). With CO[C@@H]1[C@@H](O[C@@H]2O[C@H](C)[C@@H](O[C@H]3C[C@@](C)(O)[C@H](O)[C@H](C)O3)[C@H](N(C)C)[C@H]2O)[C@@H](CC=O)C[C@@H](C)[C@@H](O[C@H]2CC[C@H](N(C)C)[C@@H](C)O2)/C=C/C=C/C[C@H](C)OC(=O)C[C@H]1O [euspeclibcmpd581] the “Srxn1-GFP intensity median modified Z-score” value was 0.0936 (inactive). For COc1cc(OC)c2c(=O)c(O)c(-c3ccc(OC)c(OC)c3)oc2c1 [euspeclibcmpd2117], the “Srxn1-GFP intensity median modified Z-score” value was -0.572 (inactive). With N=C(N)N=C(N)NCCc1ccccc1 [euspeclibcmpd898] the “Srxn1-GFP intensity median modified Z-score” value was 4.79 (active). C[C@@H]1CN(c2c(F)c(F)c3c(=O)c(C(=O)O)cn(C4CC4)c3c2F)C[C@H](C)N1 [euspeclibcmpd981] was tested, and the “Srxn1-GFP intensity median modified Z-score” value was -0.465 (inactive). In the case of CCc1oc2ccccc2c1C(=O)c1cc(Br)c(O)c(Br)c1 [euspeclibcmpd888], the “Srxn1-GFP intensity median modified Z-score” value was 2.7 (active). In the case of CC(NCCc1ccc(O)cc1)C(O)c1ccc(O)cc1 (stereo unspecified) [euspeclibcmpd402], the “Srxn1-GFP intensity median modified Z-score” value was 0.107 (inactive). Cc1[nH]c(=O)c(C#N)cc1-c1ccncc1 [euspeclibcmpd1241] was tested, and the “Srxn1-GFP intensity median modified Z-score” value was 2.87 (active). With COCCN(Cc1ccccn1)C(=O)C1CCN(C)C(=O)C1 (stereo unspecified) the “Srxn1-GFP intensity median modified Z-score” value was 0.317 (inactive). In the case of Cc1ccc(-n2c(C)cc(C(=O)Cn3ncc(Cl)c(Cl)c3=O)c2C)cc1, the “Srxn1-GFP intensity median modified Z-score” value was 29 (active). With C=CCCCCCCCCC(=O)O [euspeclibcmpd2049] the “Srxn1-GFP intensity median modified Z-score” value was 0.331 (inactive). For CC(=O)Nc1c(I)c(NC(C)=O)c(I)c(C(=O)O)c1I [euspeclibcmpd867], the “Srxn1-GFP intensity median modified Z-score” value was -0.167 (inactive). With C[C@]12CCC3c4ccc(OC(=O)c5ccccc5)cc4CCC3C1CCC2=O (stereo partly drawn) [euspeclibcmpd2153] the “Srxn1-GFP intensity median modified Z-score” value was -0.646 (inactive). In the case of CCCc1nc(C(C)(C)O)c(C(=O)OCc2oc(=O)oc2C)n1Cc1ccc(-c2ccccc2-c2nn[nH]n2)cc1 [euspeclibcmpd716], the “Srxn1-GFP intensity median modified Z-score” value was -0.529 (inactive). With NC[C@H]1O[C@H](O[C@H]2[C@H](O)[C@@H](O[C@H]3O[C@H](CO)[C@@H](O)[C@H](N)[C@H]3O)[C@H](N)C[C@@H]2N)[C@H](N)[C@@H](O)[C@@H]1O [euspeclibcmpd351] the “Srxn1-GFP intensity median modified Z-score” value was 0.19 (inactive). With N#Cc1ccc(C(=O)NCCCCN2CCOCC2)cc1 the “Srxn1-GFP intensity median modified Z-score” value was 0.374 (inactive). CC=C(c1ccc(O)cc1)C(CC)c1ccc(O)cc1 (stereo not drawn) [euspeclibcmpd93] was tested, and the “Srxn1-GFP intensity median modified Z-score” value was 0.179 (inactive). N=c1[nH]c(N)ccc1N=Nc1ccccc1 [euspeclibcmpd230] was tested, and the “Srxn1-GFP intensity median modified Z-score” value was 0.85 (inactive). CC(=O)S[C@@H]1C=C2CC(=O)CC[C@]2(C)[C@H]2CC[C@@]3(C)[C@@H](CC[C@@]34CCC(=O)O4)C12 (stereo partly specified) [euspeclibcmpd269] was tested, and the “Srxn1-GFP intensity median modified Z-score” value was -0.784 (inactive). With CC1OC(n2cc(F)c(=O)[nH]c2=O)C(O)C1O (stereo not drawn) [euspeclibcmpd1997] the “Srxn1-GFP intensity median modified Z-score” value was -0.334 (inactive). O=C(O)C1=C(CCO)O[C@@H]2CC(=O)N12 [euspeclibcmpd2294] was tested, and the “Srxn1-GFP intensity median modified Z-score” value was 0.746 (inactive). With COc1cc(O)c(C(C)=O)c(O)c1 [euspeclibcmpd1561] the “Srxn1-GFP intensity median modified Z-score” value was 1.48 (inactive). CCOC(=O)N=c1[nH]c2ccccc2[nH]1 [euspeclibcmpd787] was tested, and the “Srxn1-GFP intensity median modified Z-score” value was -0.0391 (inactive). COC(=O)C1=C(C)N=C(C)C(C(=O)OCCN(C)Cc2ccccc2)C1c1cccc([N+](=O)[O-])c1 (stereo not drawn) [euspeclibcmpd393] was tested, and the “Srxn1-GFP intensity median modified Z-score” value was -0.375 (inactive). In the case of C[C@H]1[C@H](C)CC[C@]2(C(=O)O)CC[C@]3(C)C(=CCC4[C@@]5(C)C[C@@H](O)[C@H](O)[C@@](C)(CO)C5[C@H](O)C[C@]43C)[C@H]12 (stereo partly specified) [euspeclibcmpd1692], the “Srxn1-GFP intensity median modified Z-score” value was -0.252 (inactive). In the case of CCCCC(CC)CN=C(N)N=C(N)NCCCCCCN=C(N)N=C(N)NCC(CC)CCCC (stereo unspecified) [euspeclibcmpd2037], the “Srxn1-GFP intensity median modified Z-score” value was 0.191 (inactive). In the case of C[C@]12CCC3c4ccc(OS(=O)(=O)O)cc4CCC3C1CCC2=O (stereo partly specified) [euspeclibcmpd707], the “Srxn1-GFP intensity median modified Z-score” value was -0.429 (inactive). For Cn1nnnc1SC=C1CSC2C(NC(=O)C(OC=O)c3ccccc3)C(=O)N2C1C(=O)O (stereo unspecified) [euspeclibcmpd2340], the “Srxn1-GFP intensity median modified Z-score” value was 0.482 (inactive). CC/C(=C(\c1ccccc1)c1ccc(OCCN(C)C)cc1)c1ccccc1 [euspeclibcmpd285] was tested, and the “Srxn1-GFP intensity median modified Z-score” value was 43.4 (active). For CCNCC(O)COc1ccc(CCOC)cc1 (stereo unspecified), the “Srxn1-GFP intensity median modified Z-score” value was 1.2 (inactive). For CS(=O)(=O)c1ccc(-c2coc(O)c2-c2ccccc2)cc1 [euspeclibcmpd2038], the “Srxn1-GFP intensity median modified Z-score” value was -0.358 (inactive). COC(=O)C1=C(C)N=C(C)C(C(=O)OC(C)C)C1c1cccc2nonc12 (stereo unspecified) [euspeclibcmpd996] was tested, and the “Srxn1-GFP intensity median modified Z-score” value was -0.132 (inactive). With COc1ccc([C@H]2Oc3cc(OC)cc(OC)c3C[C@H]2O)cc1 [euspeclibcmpd1383] the “Srxn1-GFP intensity median modified Z-score” value was 0 (inactive). With CC(=O)Oc1ccc(O)cc1 [euspeclibcmpd2324] the “Srxn1-GFP intensity median modified Z-score” value was 5.59 (active). In the case of CC(=O)Nc1ccc(S(=O)(=O)N=c2o[nH]c(C)c2C)cc1 [euspeclibcmpd798], the “Srxn1-GFP intensity median modified Z-score” value was -0.176 (inactive).
